Bioassay records from PubChem.
Only some compounds are listed: those with a hit (about 7.6% of all), similar ones and a draw of the others.
HEK293 cAMP ctrl: qHTS Assay for Agonists of the Thyroid Stimulating Hormone Receptor: Activators of Intracellular cAMP Concentrations in Parental HEK 293 | Potency, µM (titrated, usually from 57.1 µM), most hits filed as activators | hit rate 2.5% among 73,000 | parental HEK293 CNG cAMP sensor, membrane potential fluorescence; note: nearly all actives have a fitted effect of over 55% in size
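Counterscreen for endogenous-receptor signalling: CNG-channel HEK 293 cells report cAMP rise by membrane depolarization. After 60 min dye equilibration with 100 uM RO 20-1724, compounds incubated 30 min before bottom-read fluorescence at 590 nm.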
TSHR agonist: qHTS Assay for Agonists of the Thyroid Stimulating Hormone Receptor; Thyrotropin receptor (Homo sapiens), P16473; HEK293-CNG-TSHR cells (CNG channel as cAMP sensor), membrane potential dye, cAMP; Potency, µM (series often up to 57.1 µM), actives largely listed as activators; hit rate 0.48% among 73,000; active = well fitted activation curve with a large enough effect in the main read-out, with a control signal flat, not every such curve was filed as active; inconclusive = small, poorly fitted or top-dose-only effect, or a change in a side signal; inactive = no such curve, though single readings can be large or run the other way; reference of the percent scale not stated here;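 note: the control signal comes from parental cells without the receptor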
Target sequence (P16473 whole entry, looked up): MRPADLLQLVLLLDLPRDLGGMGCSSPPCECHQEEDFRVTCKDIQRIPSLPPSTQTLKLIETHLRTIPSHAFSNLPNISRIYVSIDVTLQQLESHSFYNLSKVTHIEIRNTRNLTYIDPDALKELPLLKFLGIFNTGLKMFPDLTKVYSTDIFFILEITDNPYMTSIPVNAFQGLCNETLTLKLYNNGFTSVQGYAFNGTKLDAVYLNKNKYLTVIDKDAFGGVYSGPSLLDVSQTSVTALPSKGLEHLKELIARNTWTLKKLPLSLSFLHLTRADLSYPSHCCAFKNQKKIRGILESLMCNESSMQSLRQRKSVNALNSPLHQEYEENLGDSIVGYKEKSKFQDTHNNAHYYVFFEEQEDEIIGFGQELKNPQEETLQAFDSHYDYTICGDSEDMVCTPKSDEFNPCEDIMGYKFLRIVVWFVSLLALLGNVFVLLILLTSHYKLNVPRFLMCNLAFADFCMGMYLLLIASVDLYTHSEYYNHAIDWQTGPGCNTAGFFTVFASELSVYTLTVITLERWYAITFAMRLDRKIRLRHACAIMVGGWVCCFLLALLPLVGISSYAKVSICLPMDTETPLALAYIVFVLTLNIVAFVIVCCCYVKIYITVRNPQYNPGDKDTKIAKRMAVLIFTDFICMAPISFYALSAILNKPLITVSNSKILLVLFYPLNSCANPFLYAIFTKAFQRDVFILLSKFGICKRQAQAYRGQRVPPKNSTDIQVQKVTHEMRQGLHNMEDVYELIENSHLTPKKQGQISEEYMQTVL
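HEK 293 cells stably expressing TSHR and a cAMP-gated CNG channel; parental CNG-only cells as counterscreen. Cells preloaded 60 min with membrane potential dye plus 100 uM RO 20-1724, then compound 30 min; fluorescence read at 590 nm.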
ERK AVP block: qHTS Assay for Inhibitors of the ERK Signaling Pathway using a Homogeneous Screening Assay; HEK293-V1b, vasopressin-stimulated pERK AlphaScreen; Potency, µM (top dose mostly 57.5 µM), usual class: inhibitors; hit rate 0.99% among 72,000; note: nearly all actives have a fitted effect of over 55% in size
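HEK293 cells stably expressing V1b receptor, seeded overnight in 1% FBS, were treated with compounds for 30 min at 37C, then stimulated 5 min with 25 nM vasopressin; phospho-ERK read by AlphaScreen SureFire after lysis.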
CRE-bla Fsk: Cell signaling CRE-BLA (Fsk stim); CHO CRE-bla reporter (cAMP response element driving beta-lactamase), forskolin EC10, beta-lactamase ratio; Potency, µM (top dose mostly 38.2 µM), hits mostly activators; hit rate 2.5% among 71,000; active = well fitted activation curve with a large enough effect in the signal ratio, with a control signal flat, not every such curve was filed as active; inconclusive = small, poorly fitted or top-dose-only effect, or effect the other way, or a change in a side signal; the % refers to the signal ratio
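Using CellSensor CRE-bla CHO cells in Opti-MEM with 0.5% dialyzed FBS, compounds were titrated with EC10 NKH 477 for 3 h at 37 °C. CCF4 ratio (460/530 nm) gave %Activity; AC50 derived.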
Tau fil binding: qHTS Assay for Tau Filament Binding; Potency, µM (doses to about 57.1 µM); AID 596, 2007; hit rate 2% among 71,000; recombinant tau filaments, thioflavin S fluorescence, 15 h; filaments grown with octadecylsulfate alongside compound;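 note: actives lower thioflavin S fluorescence by blocking filaments or displacing dye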
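His-tagged recombinant human tau (exons 2, 3 and 10 included), 1 uM, was induced to fibrillize by 30 uM sodium octadecylsulfate with compound present. After 15 h at 37 C, thioflavine S fluorescence (ex 450, em 510 nm) was read.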
A number is an active result; - = inactive; ? = inconclusive; . = no result shown; [ ] = another dose, or the depositor's remark. Unless noted, calls come from the whole dose curve; as a rule, active = well fitted curve in the direction sought with a large enough effect; inconclusive = small, poorly fitted or top-dose-only effect, or another doubt; inactive = no such curve, though single readings can be large; an effect the other way counts as inactive or inconclusive.

SMILES	HEK293 cAMP ctrl	TSHR agonist	ERK AVP block	CRE-bla Fsk	Tau fil binding
COc1ccccc1-n1cnnc1SCC(=O)c1cc(C)n(Cc2cccs2)c1C	32µM	?	-	-	-
CC(C)(C)C(=O)COC(=O)c1cccc(NC(=O)c2ccco2)c1	-	-	-	-	-
C1OCOCO1	-	?	-	-	-
COc1ccc(COC(=O)N/N=C2/C[C@@H](O)[C@@H](O)[C@@H]3[C@@H]4C(=O)N(C[C@@H]5CCCO5)C(=O)[C@H]4CC[C@H]23)cc1	-[11.4 µM]	-[11.4 µM]	-[11.5 µM]	.	.
COc1ccc(-c2nnc(SCc3nnc(-c4ccccc4)o3)n2-c2ccccc2)cc1	-[11.4 µM]	-[11.4 µM]	-	?	-[11.4 µM]
N#Cc1nc(-c2ccc(F)cc2)oc1NCc1cccc2c1OCO2	?	?	7.9µM	10µM	-
O=C(NCc1nc2ccccc2[nH]1)[C@H]1C[C@@H]1[C@H](NP(=O)(c1ccccc1)c1ccccc1)c1ccccc1	13µM	?	-	-	-
CCCCC(=O)NC1(C(F)(F)F)C(=O)N(Cc2ccco2)C(C)=C1C(=O)OC (stereo not given)	-	15.8µM	-	?	-
O=C(Cn1cnnn1)OCC(=O)c1ccc(Cl)s1	-	-	-	?	10µM
CCc1ccc(NC(=O)c2ccc3c(c2)C(=O)N(Cc2ccco2)C3=O)cc1	?	?	?	?	25µM
Cn1c(=O)[nH]c(=O)c2c1nc(CN1CCN(c3cccc(Cl)c3)CC1)n2CCCc1ccccc1	-	.	.	7.9µM	-
OC(CN(c1ccccc1)c1ccccc1)Cn1cnc2ccccc21 (stereo not given)	-	.	?	-	13µM
CN=c1oc2ccc(Cl)cc2cc1C(N)=O	-	-	-	-	-
Cc1nc(N2CCN(Cc3ccc4c(c3)OCO4)CC2)c2oc3ccccc3c2n1	?	?	?	10µM	-
CCCCNc1nc(C)nc2c1nc(-c1ccccc1)n2CCN1CCCC1	?	?	?	-	-
Cc1cc(C)n(-c2nc3ccccc3c3nc(C)nn23)n1	-	-	.	10µM	-
Cc1ccc(SCCNC(=O)CN2C(=O)c3ccccc3S2(=O)=O)cc1	-	-	7.94µM	-	?
CCN(C)c1ccc(/C=N\n2nnnc2N)cc1	-	-	-	7.94µM	-
O=C(Nc1ccc2c(c1)OCO2)c1cnn2c(C(F)(F)F)cc(-c3ccco3)nc12	-	-	-	5µM	0.5µM
CN(C)S(=O)(=O)Nc1ccc2c(c1)OCO2	-	-	-	-	-
CCNc1ncc2nc(-c3ccccc3)c(=O)n(CCC#N)c2n1	-	-	?	?	-
Cc1cccc(NC(=O)c2cc3ccccc3o2)c1	25.1µM	?	-	-	-
Cc1nc2ccc(F)cc2cc1C(=O)NCC1CCCO1 (stereo not given)	-	-	-	-	12.6µM
CCOC(=O)CCN1C(=O)[C@H]2[C@H]3[C@H](O)[C@H](O)C/C(=N/NC(=O)OCC)[C@@H]3CC[C@@H]2C1=O	-[11.4 µM]	-[11.4 µM]	-[11.5 µM]	.	.
COCCNC(=O)C1(CC(C)C)C=CCN1C(=O)c1ccccc1 (stereo not given)	-	-	-	-	-
SMILES	HEK293 cAMP ctrl	TSHR agonist	ERK AVP block	CRE-bla Fsk	Tau fil binding
CCN(CC)S(=O)(=O)c1cccc(-c2nnc(SCC(=O)NCCC3=CCCCC3)n2N)c1	-	-	39.8µM	-	-
CCc1ccc2oc(-c3cc(N)ccc3Cl)nc2c1	-	-	-	-	-
O=C(/C=C/c1ccccc1)OC1CC(O)C2(O)C=CO[C@@H](OC3OC(CO)C(O)C(O)C3O)C12 (stereo not given in full)	.	.	-	.	.
O=C(c1csc2c1CCCC2)n1cccn1	-	32µM	.	.	.
CN(C)c1nc(N)nc(Cn2ccnc2)n1	-	.	-	6.3µM	-
COc1ccc(S(=O)(=O)N2CCN(CCO)CC2)cc1-c1nnc2c3ccccc3c(C)nn12	-	-	.	?	-
CCC(Sc1nc2n[nH]c(C)c2c(=N)n1-c1cccc(Cl)c1)C(=O)NCCOC (stereo not given)	-	-	-	13µM	-
CC1CCCN(c2ccc(C(=O)NCc3cccs3)cn2)C1 (stereo not given)	-	-	15.8µM	-	-
O=C1C(C2=C(O)c3ccccc3C2=O)=Nc2ccccc21	-	-	-	-	6.31µM
CCC1=C2CC[C@H]3C(=O)N(CC)C(=O)[C@H]3[C@H]2[C@@]2(Cc3ccccc3)C(=O)N(CC3CC3)C(=O)N2C1=O	.	.	-	.	.
C/C(CCN1CCCc2nc(C)c(C)cc21)=N\OC[C@@H](O)COCc1ccco1	-[11.4 µM]	-[11.4 µM]	-[11.5 µM]	.	.
O=C1CCNc2cc3ccccc3cc21	-	-	-	-	20µM
Cc1cc2cc(CN3C(=O)c4ccccc4C3=O)ccc2n1C	-	-	-	-	20µM
c1cc2c3c(c1)c1c(n3CCNC2)CCCC1	-	-	?	?	31.6µM
CN(Cc1ccccc1)c1ncnc2c1cnn2-c1ccccc1	-	.	?	10µM	-
COC(=O)[C@@H]1CC[C@H](C)[C@@H](c2ccc(C)cc2)N1C(=O)c1ccc(/C=N\OCC[C@@H]2C=C[C@H](OC(C)=O)[C@H](COC(C)=O)O2)cc1	-[11.4 µM]	-[11.4 µM]	-[11.5 µM]	.	.
COc1ccc2[nH]c3nc(SCc4nnc(-c5ccccc5)o4)nnc3c2c1	-	-	-	4µM	?
Cc1cc(C)c2nc(-c3ccccn3)cc(C(=O)NCc3ccco3)c2c1	25.1µM	?	-	?	-
COC(=O)c1ccc2c(=O)n(C3CCCCC3)c(SCC#N)nc2c1	20µM	?	-	?	-
COc1ccc(-c2nn(C)c3sc(C(=O)NCc4ccco4)cc23)cc1OC	-	-	-	?	-
CCNc1ncc2nc(-c3ccc(Cl)cc3)c(=O)n(Cc3cccc(OC)c3)c2n1	-	-	-	?	-
Cn1c(=O)c2c(nc(Br)n2CCCc2ccccc2)n(C)c1=O	-	-	-	?	-
O=C1C=C[C@@H](O)[C@H]2[C@@H]3C(=O)N(C4CCCCC4)C(=O)[C@@H]3CC[C@H]12	-[11.4 µM]	-[11.4 µM]	-[11.5 µM]	.	.
CCOC(=O)CSc1ncnc2c1cnn2-c1ccc(Cl)cc1	-	-	-	-	-
COc1cc(NC(=O)C2COc3ccccc3O2)c(OC)cc1Cl (stereo not given)	16µM	?	-	-	-
CC(C)NC(=O)N1CCC2(CC1)CCN(C(=O)c1ccncc1)CC2	-	-	-	-	-
C/C(=C\c1ccc(Cl)cc1)C(C)(C)C(=O)O	-[11.4 µM]	-[11.4 µM]	-[11.5 µM]	-[7.6 µM]	-[11.4 µM]
COC(=O)CC1Oc2cc3oc4c5ccccc5oc(=O)c4c3cc2O1 (stereo not given)	.	.	-	.	.
COc1ccccc1N=c1oc2cc(O)ccc2cc1C(N)=O	-	.	-	?	-
